Data from PubChem BioAssay (NCI).
About 83,000 compounds went through this panel and 20% of them were active in at least one assay; those are over-represented in the sample as a whole.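 Growth was measured after 48 h exposure to one concentration of compound in 96-well plates. Values under 10 count as active.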 Unmarked numbers belong to inactive results. Calls of active or inactive are those of the source.

What follows are compounds tested on SK-MEL-28 melanoma (assay: NCI-60 one-dose screen, 48 h (100 = growth as untreated, 0 = no growth, -100 = all killed)). Details: 10 µM unless noted.
Protocol: Growth inhibition of the SK-MEL-28 human tumor cell line is measured as a screen for anti-cancer activity. Cells are grown in 96 well plates and exposed to the test compound for 48 hours. Compounds are tested at a single concentration, which is 10^-5 M for most compounds. The reported endpoint is percent growth (GI% or GIPRCNT), where numbers from 0 - 100% represent growth inhibition, and numbers from -100% - 0 represent cell death. For example, a value of 40 represents 60% growth inhibition. A value of 0 means no net growth occurred over the course of the experiment. A value of -40 indicates 40% of cells at the beginning of the experiment died by the end of the experiment. A value of -100 means all cells are dead at the end of the experiment.
NCI-60 Human Tumor Cell Lines Screen was performed using the standard one-dose NCI protocol, which is described in more detail at https://dtp.cancer.gov/discovery_development/nci-60/default.htm.
Compounds with GIPRCNT values below 10 were considered active. Activity score was based on GIPRCNT using the following formula: […]
Score is 0 for GIPRCNT values of 100 or above, 50 for GIPRCNT values of 0, and 100 for GIPRCNT values of -100.
`O=C(N/N=C/c1cccnc1)c1ccccc1Nc1cccc(C(F)(F)F)c1` showed a growth of 85.5%.
`Nc1nnc2cc(Cl)ccc2n1` gave a growth of 114%.
For `FC(F)(F)Oc1cccc(-c2cc(NCCCCCCNc3cc(-c4cccc(OC(F)(F)F)c4)nc4ccc(N5CCCC5)cc34)c3cc(N4CCCC4)ccc3n2)c1`, the growth was -93.7% (active).
Work on `COC(=O)N[C@H]1CCc2cc(OC)c(OC)c(OC)c2-c2ccc(SC)c(=O)cc21` yielded a growth of 56.9%.
With `COc1ccc2c(Nc3ccc(NS(C)(=O)=O)cc3)c3ccccc3nc2c1` the growth was -13.5% (active).
In the case of `Cc1ccc(C(c2c(O)c3cc(Br)ccc3[nH]c2=O)c2c(O)c3cc(Br)ccc3[nH]c2=O)cc1`, the growth is reported as 89.6%.
In the case of `C=C1C(=O)O[C@H]2[C@H]1CC/C(COC(=O)/C=C/c1c[nH]c3ccccc13)=C\CC[C@@]1(C)O[C@@H]21`, the growth is reported as -54% (active).
Work on `Cc1cccc(C)c1-c1cc(Cc2ccc(Cl)cc2)c(=O)[nH]n1` yielded a growth of 108%.
Compound `Fc1ccccc1CSc1ncnc2nc[nH]c12` has a growth of 112%.
Compound `C(=N\Nc1ncc(-c2cc3cc4c(cc3o2)OCO4)s1)/c1c[nH]c2ccccc12` has a growth of 30.9%.
`CC(N)C(=O)NNc1n[nH]c(=S)n1N` (stereo not given) was tested, and the growth was 102%.
Compound `Cc1[nH]c(C(=O)Nc2ccccc2OCc2cccc(C(=O)NCCN)c2)c(Cl)c1Cl` has a growth of 84.3%.
`N/C(=N\N=C\c1cc2ccccc2s1)N/N=C/c1cc2ccccc2s1` showed a growth of 106%.
Work on `O=C(N=Nc1c(O)[nH]c2ccc(F)cc12)c1cc2ccccc2[nH]1` yielded a growth of 110%.
Compound `O=C(O)CCCCCCCCCCCCCCC(=O)O` has a growth of 106%.
For `COc1ccc(NS(=O)(=O)c2ccc(C)cc2)c([N+](=O)[O-])c1`, the growth was 107%.
With `CCN(CC)CCCCCCNc1cc(OC)cc2cccnc12` the growth was -11.8% (active).
`COc1cccc(C(Cc2ccccc2)Nc2ccccc2)c1OC` (stereo not given) gave a growth of 107%.
`Cc1cc(C(=O)Nc2ncnc3nc[nH]c23)no1` was tested, and the growth was 106%.
`N#Cc1ccc(-c2ccc3c(c2)NC(=O)/C3=C\c2ccc[nH]2)cc1` gave a growth of 107%.
With `Cn1c2c(Cl)c(Cl)ccc2c2cc(N)[nH]c(=O)c21` the growth was 103%.
For `Cc1ccc2[nH]c(=S)n(-c3ccc(S(=O)(=O)Nc4ccc(Cl)nn4)cc3)c(=O)c2c1`, the growth was 108%.
`Cc1ccccc1C(c1ccccc1)c1ccccc1C` was tested, and the growth was 103%.
`CCCNC(=O)Oc1ccc(/C(=C(\C)c2ccccc2)c2ccc(OCCN3CCCCC3)cc2)cc1` was tested, and the growth was 70.5%.
Compound `Nc1c(Cl)cc([N+](=O)[O-])cc1Br` has a growth of 110%.
`CCN(CC)CCSCCCNc1c(C)cnc2cc(Cl)ccc12` showed a growth of 87%.
For `CCc1nc(C)cn1C(=O)OCc1nc2nc(Cl)nc(N3CCOCC3)c2[nH]1`, the growth was -89.6% (active).
With `CC[N+](CC)(CCCC(C)[N+]1(Cc2ccccc2)C(C)=CC=C1C)Cc1ccccc1` (stereo not given) the growth was 78.8%.
`CC(=O)c1c(-c2ccc(OC(F)(F)F)cc2)nc2ccccn12` gave a growth of 90%.
`O=C1CCCCCCCCC(O)C(O)CCCC(c2cccs2)O1` (stereo not given) showed a growth of 123%.
In the case of `O=C(/C=C/c1ccc[nH]1)c1ccc(-n2ccc(C(F)(F)F)n2)cc1`, the growth is reported as 103%.
For `Nc1c(C(=O)Nc2ccc(Cl)cc2)cc(-c2nc3ccccc3s2)c(=O)n1NS(=O)(=O)c1ccc(Cl)cc1`, the growth was 109%.
In the case of `COc1cc(C2CC(c3cccc(Nc4ccncc4)c3)=NN2c2ccccc2)cc(OC)c1OC` (stereo not given), the growth is reported as 5.22% (active).
In the case of `O=C(Nc1sc2c(c1C(=O)O)CCCC2)c1cccc(C(F)(F)F)c1`, the growth is reported as 94.4%.
`COC(=O)C1=C(C(=O)ONCCN(C)C)C2C=CC1(C(Cc1ccccc1)Nc1ccc(F)cc1)O2` (stereo not given) gave a growth of 96.1%.
For `O=C(Nc1ccc2ncnc(Nc3ccc(Oc4cccc(F)c4)c(Cl)c3)c2c1)c1ccc(CN2CCOCC2)cc1`, the growth was 52.2%.
`c1ccc(Cn2nc3c(c2-c2ccccc2)-c2oncc2CC3)cc1` was tested, and the growth was 94.4%.
In the case of `S=c1[nH]cccc1-c1nnc2n1Nc1nc3ccc(Cl)cc3cc1CS2`, the growth is reported as 104%.
`C#Cc1cccc(NC(=O)Nc2cccc(N=C=S)c2)c1` gave a growth of 103% [8.25 µM].
Work on `O=S(=O)(NCCNc1nccc(-c2c(-c3cccc(F)c3)nc3occn23)n1)c1cccc2ccccc12` yielded a growth of 73%.
